Measured values published in paper PMC9911399, “Two distinct binding modes provide the RNA-binding protein RbFox with extraordinary sequence specificity”.
Changes are numbered by the printed parent chain; changes in the protein carry UniProt numbers. The full ranking holds about 16,000 sequences; the median of “ka relative to ugcaugu” is about 0.0091, and the highest 2% start at about 0.032. Only a selection was taken, and the highest values are over-represented in it overall.

T1: RBFOX1 RRM (Homo sapiens, UniProt Q9NWB1 109-208)
T1 sequence: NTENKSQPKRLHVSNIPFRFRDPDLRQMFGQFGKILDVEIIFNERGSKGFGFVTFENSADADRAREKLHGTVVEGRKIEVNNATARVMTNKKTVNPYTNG

B1: CCAUAAU (DNA:RNA)
RNA: GGGAGACCGGAAUUCAGAUUGUCCCCAUAAUUUAAAUCCCGUCGUAGCCACCA
DNA 1: CAATCTGAATTCCGGTCTCCC
DNA 2: TGGTGGCTACGACGGGATT
B2: CCUAAGA (DNA:RNA)
RNA: B1 RNA with A27U, U28A, A30G, U31A
DNA 1: CAATCTGAATTCCGGTCTCCC
DNA 2: TGGTGGCTACGACGGGATT
B3: GUAGGGA (DNA:RNA)
RNA: B1 RNA with C25G, C26U, U28G, A29G, A30G, U31A
DNA 1: CAATCTGAATTCCGGTCTCCC
DNA 2: TGGTGGCTACGACGGGATT
B4: CUCCGUG (DNA:RNA)
RNA: B1 RNA with C26U, A27C, U28C, A29G, A30U, U31G
DNA 1: CAATCTGAATTCCGGTCTCCC
DNA 2: TGGTGGCTACGACGGGATT
B5: CGGUUAU (DNA:RNA)
RNA: B1 RNA with C26G, A27G, A29U
DNA 1: CAATCTGAATTCCGGTCTCCC
DNA 2: TGGTGGCTACGACGGGATT
B6: GCACCGU (DNA:RNA)
RNA: B1 RNA with C25G, U28C, A29C, A30G
DNA 1: CAATCTGAATTCCGGTCTCCC
DNA 2: TGGTGGCTACGACGGGATT
B7: CGCACGU (DNA:RNA)
RNA: B1 RNA with C26G, A27C, U28A, A29C, A30G
DNA 1: CAATCTGAATTCCGGTCTCCC
DNA 2: TGGTGGCTACGACGGGATT
B8: GCACGGU (DNA:RNA)
RNA: B1 RNA with C25G, U28C, A29G, A30G
DNA 1: CAATCTGAATTCCGGTCTCCC
DNA 2: TGGTGGCTACGACGGGATT
B9: GCACCGG (DNA:RNA)
RNA: B1 RNA with C25G, U28C, A29C, A30G, U31G
DNA 1: CAATCTGAATTCCGGTCTCCC
DNA 2: TGGTGGCTACGACGGGATT
B10: CACGUUU (DNA:RNA)
RNA: B1 RNA with C26A, A27C, U28G, A29U, A30U
DNA 1: CAATCTGAATTCCGGTCTCCC
DNA 2: TGGTGGCTACGACGGGATT
B11: CAGCACG (DNA:RNA)
RNA: B1 RNA with C26A, A27G, U28C, A30C, U31G
DNA 1: CAATCTGAATTCCGGTCTCCC
DNA 2: TGGTGGCTACGACGGGATT
B12: AGCACGU (DNA:RNA)
RNA: B1 RNA with C25A, C26G, A27C, U28A, A29C, A30G
DNA 1: CAATCTGAATTCCGGTCTCCC
DNA 2: TGGTGGCTACGACGGGATT
B13: CGCACGG (DNA:RNA)
RNA: B1 RNA with C26G, A27C, U28A, A29C, A30G, U31G
DNA 1: CAATCTGAATTCCGGTCTCCC
DNA 2: TGGTGGCTACGACGGGATT
B14: GCCACGU (DNA:RNA)
RNA: B1 RNA with C25G, A27C, U28A, A29C, A30G
DNA 1: CAATCTGAATTCCGGTCTCCC
DNA 2: TGGTGGCTACGACGGGATT
B15: GCACGUU (DNA:RNA)
RNA: B1 RNA with C25G, U28C, A29G, A30U
DNA 1: CAATCTGAATTCCGGTCTCCC
DNA 2: TGGTGGCTACGACGGGATT
B16: AGCACCG (DNA:RNA)
RNA: GGGAGACCGGAAUUCAGAUUGUCCAGCACCGUUAAAUCCCGUCGUAGCCACCA
DNA 1: CAATCTGAATTCCGGTCTCCC
DNA 2: TGGTGGCTACGACGGGATT
B17: ACGUUUU (DNA:RNA)
RNA: B1 RNA with C25A, A27G, A29U, A30U
DNA 1: CAATCTGAATTCCGGTCTCCC
DNA 2: TGGTGGCTACGACGGGATT
B18: GGCUAAG (DNA:RNA)
RNA: B16 RNA with A25G, A28U, C29A, C30A
DNA 1: CAATCTGAATTCCGGTCTCCC
DNA 2: TGGTGGCTACGACGGGATT
B19: CUCGGCA (DNA:RNA)
RNA: B16 RNA with A25C, G26U, A28G, C29G, G31A
DNA 1: CAATCTGAATTCCGGTCTCCC
DNA 2: TGGTGGCTACGACGGGATT
B20: AACGACU (DNA:RNA)
RNA: B16 RNA with G26A, A28G, C29A, G31U
DNA 1: CAATCTGAATTCCGGTCTCCC
DNA 2: TGGTGGCTACGACGGGATT
B21: AUAAAAA (DNA:RNA)
RNA: B1 RNA with C25A, C26U, U28A, U31A
DNA 1: CAATCTGAATTCCGGTCTCCC
DNA 2: TGGTGGCTACGACGGGATT
B22: UUAUCUG (DNA:RNA)
RNA: B16 RNA with A25U, G26U, C27A, A28U, C30U
DNA 1: CAATCTGAATTCCGGTCTCCC
DNA 2: TGGTGGCTACGACGGGATT
B23: AAGCACC (DNA:RNA)
RNA: B16 RNA with G26A, C27G, A28C, C29A, G31C
DNA 1: CAATCTGAATTCCGGTCTCCC
DNA 2: TGGTGGCTACGACGGGATT
B24: AAGCACG (DNA:RNA)
RNA: B16 RNA with G26A, C27G, A28C, C29A
DNA 1: CAATCTGAATTCCGGTCTCCC
DNA 2: TGGTGGCTACGACGGGATT
B25: AAGCCCG (DNA:RNA)
RNA: B16 RNA with G26A, C27G, A28C
DNA 1: CAATCTGAATTCCGGTCTCCC
DNA 2: TGGTGGCTACGACGGGATT
B26: AAAACAC (DNA:RNA)
RNA: B16 RNA with G26A, C27A, C30A, G31C
DNA 1: CAATCTGAATTCCGGTCTCCC
DNA 2: TGGTGGCTACGACGGGATT
B27: CAUCUUU (DNA:RNA)
RNA: B1 RNA with C26A, A27U, U28C, A29U, A30U
DNA 1: CAATCTGAATTCCGGTCTCCC
DNA 2: TGGTGGCTACGACGGGATT
B28: UGCUGUU (DNA:RNA)
RNA: B16 RNA with A25U, A28U, C29G, C30U, G31U
DNA 1: CAATCTGAATTCCGGTCTCCC
DNA 2: TGGTGGCTACGACGGGATT
B29: CUGCCUG (DNA:RNA)
RNA: B16 RNA with A25C, G26U, C27G, A28C, C30U
DNA 1: CAATCTGAATTCCGGTCTCCC
DNA 2: TGGTGGCTACGACGGGATT
B30: UGCCUGU (DNA:RNA)
RNA: B16 RNA with A25U, A28C, C29U, C30G, G31U
DNA 1: CAATCTGAATTCCGGTCTCCC
DNA 2: TGGTGGCTACGACGGGATT
B31: UGCCGGU (DNA:RNA)
RNA: B16 RNA with A25U, A28C, C29G, C30G, G31U
DNA 1: CAATCTGAATTCCGGTCTCCC
DNA 2: TGGTGGCTACGACGGGATT
B32: UGCCCUG (DNA:RNA)
RNA: B16 RNA with A25U, A28C, C30U
DNA 1: CAATCTGAATTCCGGTCTCCC
DNA 2: TGGTGGCTACGACGGGATT
B33: CUGUGCC (DNA:RNA)
RNA: B1 RNA with C26U, A27G, A29G, A30C, U31C
DNA 1: CAATCTGAATTCCGGTCTCCC
DNA 2: TGGTGGCTACGACGGGATT

Target: T1, RBFOX1 RRM
Assay: EMSA; HiTS-Eq, 1 nM pool, 10 min; buffer printed only for the single-RNA assays: 10 mM Tris pH 7.5, 150 mM NaCl, 3.4 mM EDTA, 0.001% NP-40, 30 C
Details: tags: His6 N-terminal (pET28a); label: 5' 32P
In short: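 Relative association constants, normalised to the cognate motif, were derived by comparing read counts of each RNA species with those of the control reaction. The RNA sequenced was the free fraction, separated by 8% native PAGE after a 10 min equilibration in 50 µL of 1 nM 5′-radiolabelled RNA (7 randomized nucleotides) with increasing concentrations of purified wild-type or mutant RbFox RRM.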

| Binder | binding signal |
| --- | --- |
| B1 | 0.00169 KA relative to UGCAUGU |
| B2 | 0.00773 KA relative to UGCAUGU |
| B3 | 0.00497 KA relative to UGCAUGU |
| B4 | 0.0111 KA relative to UGCAUGU |
| B5 | 0.0102 KA relative to UGCAUGU |
| B6 | 0.0125 KA relative to UGCAUGU |
| B7 | 0.0433 KA relative to UGCAUGU |
| B8 | 0.0324 KA relative to UGCAUGU |
| B9 | 0.00674 KA relative to UGCAUGU |
| B10 | 0.00574 KA relative to UGCAUGU |
| B11 | 0.0261 KA relative to UGCAUGU |
| B12 | 0.0367 KA relative to UGCAUGU |
| B13 | 0.0278 KA relative to UGCAUGU |
| B14 | 0.011 KA relative to UGCAUGU |
| B15 | 0.043 KA relative to UGCAUGU |
| B16 | 0.00835 KA relative to UGCAUGU |
| B17 | 0.00473 KA relative to UGCAUGU |

| Binder | binding signal |
| --- | --- |
| B18 | 0.0134 KA relative to UGCAUGU |
| B19 | 0.0189 KA relative to UGCAUGU |
| B20 | 0.00509 KA relative to UGCAUGU |
| B21 | 0.00125 KA relative to UGCAUGU |
| B22 | 0.0132 KA relative to UGCAUGU |
| B23 | 0.00479 KA relative to UGCAUGU |
| B24 | 0.0333 KA relative to UGCAUGU |
| B25 | 0.00982 KA relative to UGCAUGU |
| B26 | 0.00144 KA relative to UGCAUGU |
| B27 | 0.00311 KA relative to UGCAUGU |
| B28 | 0.0254 KA relative to UGCAUGU |
| B29 | 0.0391 KA relative to UGCAUGU |
| B30 | 0.0501 KA relative to UGCAUGU |
| B31 | 0.0131 KA relative to UGCAUGU |
| B32 | 0.025 KA relative to UGCAUGU |
| B33 | 0.0119 KA relative to UGCAUGU |
